{"source": "PubChem BioAssay (Tox21)", "note": "Records with an inconclusive call do not appear. Values without a mark were called inactive. Calls of active or inactive are those of the source. Calls come from the whole dose curve; as a rule, active = well fitted cell-killing curve with a large enough effect in the repeat runs; inconclusive = weak or mixed curves, or effect the other way; inactive = flat fitted curve, though single readings scatter. % is set by controls: 0 for no effect and ±100 for the full control effect.", "data": [{"experiment": "qHTS RealTime-Glo MT Cell Viability Assay in HepG2 cells - 0 hour (AID 1224889); note: nearly all actives have a fitted effect of over 50% in size", "conditions": "RealTime-Glo luminescence; series mostly up to 76.8 µM; activity change, negative = cytotoxicity: at the top concentration", "text": "U.S. Tox21 Program National Center for Advancing Translational Sciences [NCATS] NIH Chemical Genomics Center [NCGC] U.S. Environmental Protection Agency [EPA] National Institutes of Environmental Health Sciences [NIEHS] National Toxicology Program [NTP] U.S. Food and Drug Administration [FDA] Tox21 Assay Overview: Measure of cell viability is critical in the cell-base assay. Analysis of cell viability is necessary for the characterization of cell responses to cytotoxic drugs and environmental stress. A RealTime-Glo MT Cell Viability Assay to monitor cell viability in real time of continues cell culture during 40 hours of compound treatment was used to screen Tox21 10K library compounds in HepG2 cells. The RealTime-Glo MT Cell Viability Assay is a nonlytic, homogeneous, bioluminescent method to measure cell viability in real time using a simple, plate-based method. The assay involves adding NanoLuc luciferase and a cell-permeant prosubstrate to cells in culture. Viable cells reduce the proprietary prosubstrate to generate a substrate for NanoLuc luciferase. This substrate diffuses from cells into the surrounding culture medium, where it is rapidly used by the NanoLuc Enzyme to produce a luminescent signal. The signal correlates with the number of viable cells, making the assay well suited for cytotoxicity studies.\nTox21 Assay Protocol Summary: The mixture of HepG2 cell suspension and reagents were dispensed at 600cells/6 ul/well in 1536-well tissue culture treated black solid bottom plates using a Multidrop dispenser. After the assay plates were incubated at a 37 C/5% CO2 incubator for 5 hours, 23 nL of compounds dissolved in DMSO, positive and negative controls was transferred to the assay plate by a pintool work station. The plates were incubated at 37 C for 40 hours. The luminescence intensity were measured at 0h, 8h, 16h, 24h, 32h and 40h time points using ViewLux plate reader during compound treatment.", "values": [{"smiles": "CCOC1Oc2ccc(OS(C)(=O)=O)cc2C1(C)C", "note": "(stereo not given)", "activity change, negative = cytotoxicity": "4.2%"}, {"smiles": "Cc1cccc2sc3nncn3c12", "activity change, negative = cytotoxicity": "3.02%"}, {"smiles": "Clc1cc2c(cc1Cl)Oc1cc(Cl)c(Cl)cc1O2", "activity change, negative = cytotoxicity": "7.93% [at 0.29 µM]"}, {"smiles": "CC(C)NCC(O)c1ccc([N+](=O)[O-])cc1", "note": "(stereo not given)", "activity change, negative = cytotoxicity": "-6.34% [at 35.3 µM]"}, {"smiles": "CCC1(c2ccccc2)C(=O)N(COC)C(=O)N(COC)C1=O", "activity change, negative = cytotoxicity": "8.5% [at 35.3 µM]"}, {"smiles": "O=C(Cl)c1ccccc1", "activity change, negative = cytotoxicity": "-0.649%"}, {"smiles": "CCOC(=O)Nc1cccc(OC(=O)Nc2ccccc2)c1", "activity change, negative = cytotoxicity": "6.59%"}, {"smiles": "CCOC(=O)N(C)N=O", "activity change, negative = cytotoxicity": "6.11%"}, {"smiles": "CCCC(C)C1(CC)C(=O)N=C(S)NC1=O", "note": "(stereo not given)", "activity change, negative = cytotoxicity": "-3.7% [at 35.3 µM]"}, {"smiles": "CCc1ccc(C2CCNCC2)cc1", "activity change, negative = cytotoxicity": "13.9% [at 35.3 µM]"}, {"smiles": "N#CC(Br)(Br)C(N)=O", "activity change, negative = cytotoxicity": "-7.42%"}, {"smiles": "C=CCN1CC[C@]23CCCC[C@H]2[C@H]1Cc1ccc(O)cc13", "activity change, negative = cytotoxicity": "-2.42% [at 35.3 µM]"}, {"smiles": "C#CC(C)(C)O", "activity change, negative = cytotoxicity": "4.26%"}, {"smiles": "C=CC1(C)OC(=O)N(c2cc(Cl)cc(Cl)c2)C1=O", "note": "(stereo not given)", "outcome": "inactive"}, {"smiles": "COc1ccc2c(C(=O)c3ccc(Cl)cc3)c(C)n(CC(=O)O)c2c1", "activity change, negative = cytotoxicity": "-20.9% [at 35.3 µM]"}, {"smiles": "CN(C)C(=O)Oc1cc(OC(=O)N(C)C)cc(C(O)CNC(C)(C)C)c1", "note": "(stereo not given)", "activity change, negative = cytotoxicity": "0.581% [at 35.3 µM]"}, {"smiles": "ClCCCCCCCl", "activity change, negative = cytotoxicity": "9.06%"}, {"smiles": "CC(C)(C)c1cc(O)ccc1O", "outcome": "inactive"}, {"smiles": "O=[N+]([O-])CCO", "activity change, negative = cytotoxicity": "1.85%"}, {"smiles": "CC(C)(C)C(=O)Cl", "activity change, negative = cytotoxicity": "-1.2%"}, {"smiles": "NC1(c2ccccc2)CCCCC1", "activity change, negative = cytotoxicity": "11.2%"}, {"smiles": "COP(=O)(O)OC", "activity change, negative = cytotoxicity": "2.89%"}, {"smiles": "OCC(Cl)CCl", "note": "(stereo not given)", "activity change, negative = cytotoxicity": "-0.868%"}, {"smiles": "O=S1(=O)OCCO1", "activity change, negative = cytotoxicity": "-3.07%"}, {"smiles": "CCC(CC)(CNC(=O)CCCO)c1cccc(OC)c1", "activity change, negative = cytotoxicity": "13.7% [at 35.3 µM]"}, {"smiles": "CCN(CC)CCOC(=O)C(O)(c1ccccc1)c1ccccc1", "activity change, negative = cytotoxicity": "-3.41% [at 35.3 µM]"}, {"smiles": "O=c1[nH]c2ccccc2o1", "activity change, negative = cytotoxicity": "11.2%"}, {"smiles": "CC(C)(C)C(=O)C(Cl)Cl", "activity change, negative = cytotoxicity": "5.23%"}, {"smiles": "BrCC1CO1", "note": "(stereo not given)", "activity change, negative = cytotoxicity": "-11.2%"}, {"smiles": "ClC1=C(Cl)C2(Cl)C(CBr)CC1(Cl)C2(Cl)Cl", "note": "(stereo not given)", "outcome": "inactive"}, {"smiles": "O=C(NC(O)C(Cl)(Cl)Cl)NC(O)C(Cl)(Cl)Cl", "note": "(stereo not given)", "activity change, negative = cytotoxicity": "1.08% [at 35.3 µM]"}, {"smiles": "O=C1C2CC=CCC2C(=O)N1SC(Cl)(Cl)Cl", "note": "(stereo not given)", "outcome": "inactive"}, {"smiles": "CC(Cc1ccccc1)NCCn1cnc2c1c(=O)n(C)c(=O)n2C", "note": "(stereo not given)", "activity change, negative = cytotoxicity": "1.81%"}, {"smiles": "CC[C@H](N)c1ccccc1", "activity change, negative = cytotoxicity": "-6.73%"}, {"smiles": "NNC(N)=O", "activity change, negative = cytotoxicity": "-7.45%"}, {"smiles": "NCCOS(=O)(=O)O", "activity change, negative = cytotoxicity": "-0.568%"}, {"smiles": "CCOC(=O)C(Cl)Cc1cc(-n2nc(C)n(C(F)F)c2=O)c(F)cc1Cl", "note": "(stereo not given)", "activity change, negative = cytotoxicity": "-3.34%"}, {"smiles": "CCN(CCO)CCn1c(Cc2ccccc2)nc2c1c(=O)n(C)c(=O)n2C", "activity change, negative = cytotoxicity": "4.58% [at 35.3 µM]"}, {"smiles": "N#CN=C1SCCN1Cc1ccc(Cl)nc1", "activity change, negative = cytotoxicity": "0.145%"}, {"smiles": "C=C(Cl)CSC(=S)N(CC)CC", "activity change, negative = cytotoxicity": "-0.564%"}]}]}
